Rows were chosen to be rich in hits. Some 3.3% of all compounds tested hit in one or more screens of this group.
Vaccinia mCherry – vaccinia inhibition (mCherry reporter). Vaccinia virus mCherry reporter infection, fluorescence. actives 0.63% (n = 310,000). Potency, µM (doses to about 36.5 µM), hits mostly inhibitors. AID 720579; calls by dose curve; tested in A549 cells; also: nearly all actives have a fitted effect of over 35% in size
VACV Venus inh – inhibitors of vaccinia virus (Venus reporter). Vaccinia virus Venus reporter expression, fluorescence. Potency, µM (doses to about 36.5 µM), most hits filed as inhibitors. actives 0.46% (n = 330,000). AID 720580; calls by dose curve; tested in A549 cells; also: nearly all actives have a fitted effect of over 30% in size
HCV inh – blocks hepatitis C virus | actives 3.4% (n = 340,000) | Potency, µM (highest dose often 41.8 µM), hits mostly inhibitors | AID 651820 | Huh7.5.1 HCVcc-Cre infection, luciferase reporter, 44 h; active = well fitted inhibition curve with a large enough effect; inconclusive = small, poorly fitted or top-dose-only effect, or another doubt; inactive = no such curve, though single readings can be large or run the other way
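Luciferase read-out (15 sec integration) after a 15 min room-temperature substrate step quantifies HCVcc-Cre infection. Cells, 1,000 per well, had compound added 4 h post-plating, then virus at ~0.5 moi, and were cultured 44 h.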
Large screens that a line does not name were inactive.

COc1ccc(-c2cc(NC=O)c3ncc(-c4cccc(C(C)=O)c4)n3c2)cc1	Vaccinia mCherry 13µM, VACV Venus inh inconclusive (no result: HCV inh)
COc1ccc(-c2nc(N)ncc2-c2csc(C)n2)c(O)c1	HCV inh inconclusive
CN(C)CCNC(=O)/C(=C/c1ccc(-c2cccc(Cl)c2)o1)NC(=O)c1ccccc1	HCV inh 11µM
COc1ccc(C(=O)OCC(=O)NC23CC4CC(CC(C4)C2)C3)c(O)c1	Vaccinia mCherry inconclusive (no result: HCV inh)
CC(C)(C)C(=O)NC(=S)Nc1ccc(Cc2ccncc2)cc1	Vaccinia mCherry inconclusive, HCV inh inconclusive
CC(C)(C)N(NC(=O)Nc1ccc(F)cc1)C(=O)c1ccccc1	none
CCOc1ccc(Br)cc1CNc1ccc2c(c1)OCCO2	HCV inh 11µM
Brc1ccc2[nH]c3c(c2c1)CCC3	HCV inh inconclusive
COc1ccc(C(=O)Nc2cccc(OCc3cc(=O)n4c5c(sc4n3)CCCC5)c2)cc1	none (no result: HCV inh)
COC(=O)c1ccc(C(=O)NC2CCCc3c2cnn3-c2ccc(C)c(C)c2)cc1 (stereo not drawn)	Vaccinia mCherry inconclusive, VACV Venus inh inconclusive, HCV inh 13µM
Cc1cc(C(=O)CSc2ncnc3ccccc23)c(C)n1C1CC1	HCV inh 10µM
Cc1cc2c([nH]c3ccccc32)c(C)n1	HCV inh inconclusive
COc1cccc(N2CCN(C(=O)CC(C)(C)CC3=NS(=O)(=O)c4ccccc4N3)CC2)c1	HCV inh 11µM
CC1CCc2sc(C(=O)NC3CCN(Cc4ccccc4)CC3)cc2C1 (stereo not drawn)	HCV inh 11.2µM (no result: Vaccinia mCherry, VACV Venus inh)
COC(=O)CN1C(=O)N/C(=C/c2cc3c(cc2OC)OCO3)C1=O	none
CC(C)NC(=S)N(CCc1ccncc1)C(C)C	none
Cc1ccc(C)c(N2CCN(CCCNC(=O)Cn3cccc3C(=O)c3ccccc3C)CC2)c1	Vaccinia mCherry inconclusive, VACV Venus inh inconclusive, HCV inh 11.2µM
CCC[C@H]1COCCS(=O)(=O)N1Cc1cccc(F)c1	none (no result: HCV inh)
CCN(CCNC(=O)C1CCN(Cc2nc(-c3cccc(Cl)c3)oc2C)CC1)c1ccccc1	Vaccinia mCherry 14.1µM, VACV Venus inh 11.2µM, HCV inh inconclusive
O=C1C=C(N(CCO)Cc2ccccc2)c2ccccc2C1=O	Vaccinia mCherry 11µM, VACV Venus inh inconclusive, HCV inh inconclusive
COc1ccc(CNC(=O)CC2C[C@H](C(=O)N3CCCCC3)[C@@]3(C)c4[nH]c5ccccc5c4CCN3C2=O)cc1OC (stereo partly drawn)	Vaccinia mCherry inconclusive
CCc1nc(CN2CCN(c3ccc(C(F)(F)F)cn3)CC2)c(C)[nH]1	HCV inh 10µM (no result: Vaccinia mCherry, VACV Venus inh)
COc1ccc(OC)c(-c2csc(NC(=O)Cc3ccc(OC)c(OC)c3)n2)c1	HCV inh inconclusive
COc1ccc(NC(=O)COC(=O)CCc2ccc(S(=O)(=O)N3CCOCC3)cc2)cc1Cl	none
O=C(CNC(=O)CNC(=O)c1ccc(Cl)cc1Cl)NCc1cccc(Cl)c1	none
Cc1nc(NCc2ccco2)c2c(C)c(C)sc2n1	HCV inh 10µM (no result: Vaccinia mCherry, VACV Venus inh)
CCc1c(C)nc2c(-c3ccccc3)c(C)[nH]n2c1=O	Vaccinia mCherry inconclusive
CCN(CC)C(=O)[C@H]1C[C@H](CC(=O)NCc2ccc(OC)c(OC)c2)C(=O)N2CCc3c([nH]c4ccc(Cl)cc34)[C@]12C	VACV Venus inh inconclusive, HCV inh inconclusive
N#CC12C(=O)NC(=O)C1(C#N)C21CCCC1 (stereo not drawn)	none
CCC(=O)Nc1cccc(C(=O)OC)c1	none
O=C(Nc1ccccc1Cl)N1CCN(c2ccc3nnc(-c4ccccc4)n3n2)CC1	Vaccinia mCherry inconclusive, VACV Venus inh inconclusive
CCOc1ccccc1N1CCN(CC(=O)Nc2nccs2)CC1	none (no result: HCV inh)
CCc1ccc(C2NC(=O)c3[nH]nc(-c4cccc(OC)c4)c32)cc1 (stereo not drawn)	none (no result: HCV inh)
O=C(Cn1cc(SCc2ccc(Cl)cc2)c2ccccc21)N1CCCC1	none (no result: HCV inh)
COc1cc(C(=O)NCC2CCCO2)cc(OC)c1OC (stereo not drawn)	none (no result: Vaccinia mCherry, VACV Venus inh)
CC1CCc2sc(C(=O)NN=C3CCC(c4ccccc4)CC3)cc2C1 (stereo not drawn)	none (no result: Vaccinia mCherry, VACV Venus inh)
COc1ccc(CCNC(=O)Cn2c(=O)cc(C(F)(F)F)c3c(C)nn(C)c32)cc1OC	none (no result: HCV inh)
COC(=O)c1cccc(NS(=O)(=O)c2cccs2)c1C	none (no result: Vaccinia mCherry, VACV Venus inh)
CC(C1CC2CCC1C2)N1CC(O)=C(c2nc3ccccc3[nH]2)C1=N (stereo not drawn)	Vaccinia mCherry 7.1µM, VACV Venus inh 5µM, HCV inh inconclusive
CCN(c1ccccc1)S(=O)(=O)c1ccc(Cl)c(C(=O)NCCc2ccc(OC)cc2)c1	none
Cc1cccc(-c2nc(C#N)c(N3CCC(C)CC3)o2)c1	none
CC(C)Cc1nc(SCC(=O)NCC2CCCO2)c2c(=O)n(C)c(=O)n(C)c2n1 (stereo not drawn)	none (no result: Vaccinia mCherry, VACV Venus inh)
Oc1ccccc1-c1nc(NCC2CCCO2)c2ccccc2n1 (stereo not drawn)	HCV inh 12.6µM
Cc1cc(NC2CCCC2)n2nc(C)c(-c3ccccc3)c2n1	HCV inh inconclusive
C=CCN=c1scc(-c2ccc(F)cc2)n1/N=C/c1ccccn1	HCV inh inconclusive
OC1CCN(Cc2ccc3c(c2)CN(C/C=C/c2ccco2)CCO3)CC1	none (no result: HCV inh)
C#CCN(C[C@@H]1[C@@H](OC(=O)NC2CC2)[C@@H](OC(=O)NC2CC2)Cn2c(=O)n(CCCCCC)c(=O)n21)S(=O)(=O)c1ccc(C)cc1	VACV Venus inh inconclusive (no result: HCV inh)
N#Cc1c(SCC(=O)O)nc(-c2ccccc2)c2c1CCCC2	none
Cc1ccc(N=Nc2c(N)[nH]n3c(=O)cc(-c4ccccc4)nc23)cc1	HCV inh 13µM
CC(N)=Nc1ccc([N+](=O)[O-])cc1	none
OC(Cc1ccc2ccccc2n1)c1c(Cl)cccc1Cl (stereo not drawn)	none (no result: HCV inh)
CCc1cccc(C)c1NC(=O)COC(=O)c1cc([N+](=O)[O-])ccc1N1CCOCC1	HCV inh 10µM
CCNC(=O)/C(C#N)=C/c1c(N(Cc2ccccc2)Cc2ccccc2)nc2ccccn2c1=O	VACV Venus inh inconclusive, HCV inh 11µM
S=C(NCc1ccc(Cl)c(Cl)c1)Nc1ccc2c(c1)OCO2	none
Cc1ccc(Cl)cc1NC(=O)CCn1c(=O)c2cccn2c2cccnc21	none (no result: HCV inh)
CNCC(=O)c1c[nH]c2ccccc12	none (no result: HCV inh)
CCN(CC(=O)Nc1ccc(OC)cc1)C(=O)c1ccccc1Sc1ccccc1C#N	Vaccinia mCherry inconclusive, HCV inh 22µM
C/C=C/c1ccc(OCC(=O)N2CCc3cc(OC)c(OC)cc3C2)c(OC)c1	none
COc1cccc(C(=O)Nc2ccc(-c3cn4cccnc4n3)cc2)c1OC	none (no result: HCV inh)
COc1ccc2oc(C(=O)Nc3nc(-c4ccccn4)cs3)c(C)c2c1	HCV inh inconclusive
COc1ccccc1C(=O)N/C(=C\c1ccccc1)C(=O)NCc1ccco1	none
CC(C)C(=O)Nc1cccc(COc2ccc(CN(Cc3ccccc3)C(=O)OC(C)(C)C)cc2)c1	HCV inh 0.5µM
COc1cc(NC(=O)CSc2nnc3c4ccccc4n(C)c3n2)cc(OC)c1OC	Vaccinia mCherry inconclusive (no result: HCV inh)
CCc1ccc(OC(C)C(=O)Nc2c(C(=O)c3ccccc3)oc3ccccc23)cc1 (stereo not drawn)	none (no result: HCV inh)
COc1cnc(-c2ccccn2)[nH]c1=O	none
CCCCNc1sc(S(=O)(=O)CC)nc1S(=O)(=O)c1ccc(C)cc1	none (no result: HCV inh)
CCOC(=O)C1=C(C)NC2=C(C(=O)C(C(=O)OCC)C(c3ccco3)C2)C1c1ccccc1C (stereo not drawn)	none (no result: HCV inh)
O=c1nc2sc3ccccc3n2c(=O)n1-c1cccc(Cl)c1	HCV inh 11µM
CCC(O)CNC(=O)NC(=C(Cl)Cl)c1ccc(C)c(F)c1 (stereo not drawn)	HCV inh 15.8µM (no result: Vaccinia mCherry, VACV Venus inh)
CCCN(C(=O)c1cccs1)c1c(N)n(Cc2ccccc2)c(=O)[nH]c1=O	none (no result: Vaccinia mCherry, VACV Venus inh)
COc1cc(/C=N/NC(=O)CCc2ccccc2)ccc1O	none
